Assay [1] can be described thus: StAR promoter reporter inhibitors, counter-screen for LRH-1 inverse agonist project, cell-based, luminescence, high throughput (AID 651611; in the data active = inhibition above about 28%). To be noted: StAR promoter luciferase reporter counterscreen, at 3.6 µM, stronger effect = higher value.
Assay [2] deals with Nuclear receptor subfamily 5 group A member 2 (Homo sapiens) (UniProt O00482). Briefly: NR5A2 activity suppression in reporter cells – cell-based, luminescence, confirmation (AID 651613; in the data active = inhibition above about 42%;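 note: HEK293T cells co-transfected with LRH-1 and StAR promoter luciferase reporter; 0% = vehicle wells and 100% = parental cells lacking receptor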). The note with it: cell-based LRH-1 luciferase reporter, inverse agonism; at 3.6 µM; stronger effect = higher value. (A reporter such as luciferase makes a cellular process visible.)
Sequence of Nuclear receptor subfamily 5 group A member 2 (Homo sapiens) (O00482 whole entry, looked up): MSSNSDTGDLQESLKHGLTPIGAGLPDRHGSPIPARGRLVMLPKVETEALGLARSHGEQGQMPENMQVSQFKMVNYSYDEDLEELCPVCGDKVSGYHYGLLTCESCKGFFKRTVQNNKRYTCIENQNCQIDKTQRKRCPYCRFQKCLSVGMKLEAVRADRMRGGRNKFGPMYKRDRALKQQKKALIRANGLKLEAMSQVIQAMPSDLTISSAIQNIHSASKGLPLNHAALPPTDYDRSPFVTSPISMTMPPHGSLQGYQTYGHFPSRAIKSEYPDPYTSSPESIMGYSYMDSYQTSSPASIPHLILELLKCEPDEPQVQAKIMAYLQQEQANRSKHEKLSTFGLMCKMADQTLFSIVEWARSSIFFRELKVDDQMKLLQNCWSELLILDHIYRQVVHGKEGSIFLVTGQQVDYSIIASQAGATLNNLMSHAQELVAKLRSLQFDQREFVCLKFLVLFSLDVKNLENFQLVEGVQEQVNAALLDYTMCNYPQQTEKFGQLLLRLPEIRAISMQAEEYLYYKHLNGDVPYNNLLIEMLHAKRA
Assay [3] addresses Steroidogenic factor 1 (Homo sapiens) (UniProt Q13285). Briefly: inverse agonism at SF1 nuclear receptor – cell-based, luminescence, high throughput, counter-screen for LRH-1 inverse agonist project (AID 651614).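 Note: cells cotransfected with StAR promoter reporter and SF1 expression vector; 0% = vehicle on cells with receptor and 100% = vehicle on cells lacking receptor.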 The note with it: cell-based SF1 luciferase reporter, at 3.6 µM, stronger effect = higher value. Background: A counterscreen serves to expose hits that act by an unwanted route or on another target.

The nature of assay [4]: compounds suppressing VP16-driven luciferase signal – cell-based, luminescence, high throughput, counter-screen for LRH-1 inverse agonist project (AID 651615; in the data active = inhibition above about 33%). To be noted: Gal4-VP16 luciferase reporter cells, at 3.6 µM, stronger effect = higher value.

The source of these data is PubChem BioAssay.

A number with no mark means an inactive call. Calls of active or inactive are those of the source. Cut-off read from the data, not from the text of the source, unless noted: active = inhibition above about 44%; inactive = the rest.

Sequence of Steroidogenic factor 1 (Homo sapiens) (Q13285 whole entry, looked up): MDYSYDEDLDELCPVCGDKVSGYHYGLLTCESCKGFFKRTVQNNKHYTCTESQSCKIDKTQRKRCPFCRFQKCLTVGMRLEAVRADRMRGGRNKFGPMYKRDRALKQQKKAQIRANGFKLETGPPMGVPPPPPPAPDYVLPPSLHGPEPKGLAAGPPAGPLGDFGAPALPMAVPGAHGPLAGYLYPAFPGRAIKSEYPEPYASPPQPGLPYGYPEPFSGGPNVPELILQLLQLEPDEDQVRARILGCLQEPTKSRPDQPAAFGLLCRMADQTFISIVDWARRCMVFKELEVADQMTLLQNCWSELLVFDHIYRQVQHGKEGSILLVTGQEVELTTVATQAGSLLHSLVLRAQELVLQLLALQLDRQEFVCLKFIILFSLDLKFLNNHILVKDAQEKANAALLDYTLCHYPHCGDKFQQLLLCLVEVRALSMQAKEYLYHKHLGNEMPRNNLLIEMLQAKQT

Broadly, the inhibition is the change of the read-out against control, counted positive when it falls. For the compound `O=C(NCc1cccnc1)c1ccc([N+](=O)[O-])o1`, the inhibition in assay [1] is 16.3%; in assay [2], 62.7% (active); in assay [3], 63.4% (active); in assay [4] it was -3.23%.
For the compound `N#Cc1c2ccc([N+](=O)[O-])cc2[n+]([O-])n1-c1ccccc1`, the inhibition was 58.2% (active) in assay [1], 81.5% (active) in assay [2], 75.4% (active) in assay [3] and -21.2% in assay [4].
The matching figures for `O=C(CSc1n[nH]c(-c2ccccn2)n1)Nc1ccc(Cl)cc1`: 36.3% (active), 70% (active), 67.1% (active) and 41.4% (active).
`Cc1cc(C)c2c(NC(=O)CCl)nn(C)c2n1`: the inhibition in assay [1] is 46.8% (active); in assay [2], 64.2% (active); in assay [3], 68.7% (active); in assay [4], -39.7%.
The matching figures for `CCc1cc(=O)oc2c(C)c(OCC(=O)NCCN3CCOCC3)ccc12`: -3.34%, 48.5% (active), 30.7% and -8.24%.
The matching figures for `O=[N+]([O-])c1cccc(-c2ccc3nnc(SCc4cccnc4)n3n2)c1`: 3.6%, 62.1% (active), 62% (active) and 19.4%.
For `N#CC1=C(N)C(C#N)(C#N)[C@H](c2c(F)cccc2F)[C@H]2CC3(CC=C12)OCCO3` the same measures were 16.1%, 60.9% (active), 54% (active) and 17.2%.
For `CCOc1ccc(NC(=O)CN2CCN(CC(=O)Nc3ccc(OC)cc3)CC2)cc1`, the inhibition is 9.49% in assay [1], 58.5% (active) in assay [2], 56.2% (active) in assay [3] and 8.13% in assay [4].
The matching figures for `CCc1cc(=O)oc2cc3occ(-c4ccc(OC)c(F)c4)c3cc12`: 26.4%, 75% (active), 60.6% (active) and 23.1%.
The matching figures for `COc1cc(/C=C2/SC(=Nc3ccc(O)cc3)NC2=O)ccc1O`: 38.7% (active), 48.5% (active), 43.5% (active) and -31.2%.
For `COc1ccccc1NC(=O)CN1CCN(CC(=O)Nc2ccc3c(c2)OCO3)CC1` the same measures were 7.22%, 54.4% (active), 50.7% (active) and 0.21%.
`CC(=O)Nc1cc(-c2cccc(NS(C)(=O)=O)c2)cn2c(-c3ccccc3)cnc12`: the inhibition in assay [1] is 28% (active); in assay [2] it was 40.4%; in assay [3], 34.3%; in assay [4] it was -8.63%.
For the compound `Cc1ccc(S(=O)(=O)Nc2ccc3c(c2)n(C)c(=O)n3C)cc1`, the inhibition in assay [1] is 40.1% (active); in assay [2], 48.8% (active); in assay [3], 38.3%; in assay [4], -96.8%.
For `c1ccc(-n2nnnc2-c2cccc3ccccc23)cc1` the same measures were 42% (active), 52.5% (active), 62.6% (active) and 23%.
Consider `Oc1[nH]c2ccc(Br)cc2c1N=NC(=S)N1CCOCC1`, for which the inhibition in assay [1] is 83.2% (active); in assay [2], 93.8% (active); in assay [3], 87.7% (active); in assay [4], 55.5% (active).
The matching figures for `O=C(COc1ccc2c3c(c(=O)oc2c1)CCCC3)NCCN1CCOCC1`: 0.51%, 41.4% (active), 23.5% and -1.02%.
Regarding `CCCc1cc(=O)oc2cc(OCC(=O)NC3CC(C)(C)NC(C)(C)C3)ccc12`, the inhibition in assay [1] was -0.91%; in assay [2], 53% (active); in assay [3] it was 45.7% (active); in assay [4], 2.6%.
As to `COc1cccc2c1C1COC3C4CC(C(=O)O)C(C(C2)N13)N4C` (centres undefined), the inhibition was 29.8% (active) in assay [1], 45.4% (active) in assay [2], 72.3% (active) in assay [3] and -10.2% in assay [4].
With `COc1ccc(NC(=O)CN2C(=O)NC3(CCCc4ccccc43)C2=O)c(OC)c1` (centres undefined), the inhibition in assay [1] is 12.3%; in assay [2], 50.9% (active); in assay [3], 42%; in assay [4], -6.1%.
As for `CCCc1nnc(SCC(=O)Nc2ccc(C(=O)OCC)cc2)o1`, the inhibition in assay [1] was 5.44%; in assay [2], 56.6% (active); in assay [3], 60.7% (active); in assay [4], -15.5%.
Consider `CCOc1cc(/C=N/n2nnnc2N)ccc1OCc1c(C)no[n+]1[O-]`, for which the inhibition in assay [1] was 12.5%; in assay [2] it was 53.2% (active); in assay [3], 56.4% (active); in assay [4], -7.92%.
The matching figures for `CC(=NNC(=S)N1CCN(c2ccccn2)CC1)c1nccs1`: 82.9% (active), 91.2% (active), 79.4% (active) and 44.3% (active).
The matching figures for `Cc1sc(NC(=S)NC(=O)CCc2ccccc2)c(C(N)=O)c1C`: 54% (active), 35.5%, 38.1% and 11.8%.
Turning to `Cc1cc(C)c2c(C)c(C(=O)NCc3ccncc3)oc2c1`, the inhibition in assay [1] was 9.09%; in assay [2], 46.3% (active); in assay [3], 38.3%; in assay [4], 7.5%.
The matching figures for `O=C1CC(c2ccc3c(c2)OCCO3)Oc2ccc([N+](=O)[O-])cc21` (centres undefined): 14.5%, -49.9%, -37% and -35.3%.
For `O=Cc1ccc2c(c1)CCN2Cc1ccccc1`, the inhibition in assay [1] is 4.56%; in assay [2], 56.6% (active); in assay [3], 55.7% (active); in assay [4], -34.1%.
